Screening data (PubChem BioAssay)
AHR activator: activates the human aryl hydrocarbon receptor; activation, % at 5 µM; P35869; AHR-responsive luciferase reporter cells, luminescence; 320,000 tested, 2.5% active; in the data active = activation above about 47%
Target sequence (P35869 whole entry, looked up): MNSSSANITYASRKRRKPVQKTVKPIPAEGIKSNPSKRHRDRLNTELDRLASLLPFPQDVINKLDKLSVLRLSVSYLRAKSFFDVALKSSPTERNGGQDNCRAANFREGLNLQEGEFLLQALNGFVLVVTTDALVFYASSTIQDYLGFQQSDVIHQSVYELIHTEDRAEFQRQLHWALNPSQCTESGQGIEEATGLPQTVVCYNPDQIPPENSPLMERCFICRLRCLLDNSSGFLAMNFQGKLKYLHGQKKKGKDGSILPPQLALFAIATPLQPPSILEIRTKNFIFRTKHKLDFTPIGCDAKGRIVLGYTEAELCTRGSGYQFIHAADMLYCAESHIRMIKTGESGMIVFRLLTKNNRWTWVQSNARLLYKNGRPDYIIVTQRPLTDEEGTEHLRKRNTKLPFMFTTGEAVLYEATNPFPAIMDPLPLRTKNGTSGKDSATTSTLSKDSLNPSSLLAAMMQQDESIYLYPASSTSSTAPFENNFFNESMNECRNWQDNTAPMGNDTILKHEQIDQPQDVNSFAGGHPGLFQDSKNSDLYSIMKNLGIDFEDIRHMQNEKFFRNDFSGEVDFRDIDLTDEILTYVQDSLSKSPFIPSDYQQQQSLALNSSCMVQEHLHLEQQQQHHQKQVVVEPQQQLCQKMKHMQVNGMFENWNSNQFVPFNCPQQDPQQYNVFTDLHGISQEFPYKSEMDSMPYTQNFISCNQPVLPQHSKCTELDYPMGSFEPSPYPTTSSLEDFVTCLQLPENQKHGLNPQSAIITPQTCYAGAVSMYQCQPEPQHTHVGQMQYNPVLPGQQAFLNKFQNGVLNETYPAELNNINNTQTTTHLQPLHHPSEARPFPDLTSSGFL
SUMO Mot1 rescue: inhibitors of SUMOylation pathway: yeast Mot1-301 growth rescue; S. cerevisiae Mot1-301 growth rescue, ATP luminescence, 38.5C; percent above DMSO median, 100 means doubled; growth rescue, % at 18.8 µM; 320,000 tested, 1% active; AID 2716;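 active = every valid replicate shows activation above 250% relative to neutral control wells; inactive = the rest, any valid replicate at or below 250%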
NTR1 agonist: agonists of human neurotensin receptor NTR1; P30989; NTR1-U2OS beta-arrestin-GFP spot imaging, agonist mode; activation, % at 20 µM; 330,000 tested, 0.17% active;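 active = activation at or above 40% of the spot to cytoplasm intensity ratio, with at least 20 cells analyzed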
Cardio protect: modulators protecting cardiomyocytes from myocardial damage. H9c2 cardiomyocytes, H2O2 injury protection, ATPLite, 2 h. protection from H2O2 cell death, % at 20 µM. 360,000 tested, 0.63% active. AID 588492;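 active = compounds giving at least 50% protection of heart cells from peroxide-induced death in the single-dose screen, raw or plate-pattern-corrected value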
GRIN3A LBD mod: modulators (binders) of human NR3A ligand-binding domain; NR3A LBD differential scanning fluorimetry, Tm shift; 0% = protein alone, 100% = glycine-bound protein; 340,000 tested, 2.5% active; Tm shift relative to glycine control, % at 25 µM;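 active = melting temperature shift of at least 10% of the positive control shift, at one fixed dose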
AI-2 QS modul: modulators of Vibrio harveyi AI-2 quorum sensing system. AID 2094. Vibrio harveyi JMH597 AI-2 luminescence/OD600 ratio, 9 h; active compounds read low; strain lacks LuxN and CqsS sensors; 0 = neutral-control median. activity change, % at 7.5 µM. 300,000 tested, 0.4% active; in the data active = activity change below about -75%, passing the limit was not always enough;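 also: luminescence divided by OD600 gain over 9 h not by final OD600 alone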
Yeast Mot1 SUMO: SUMO pathway inhibitors in yeast Mot1-301 growth; shares compounds with SUMO Mot1 rescue; S. cerevisiae Mot1-301 galactose growth, ATP luminescence, 24 h; -100 = growth of slx-deleted rescue strain; growth activity, percent, % at 42 µM; 2,300 tested, under 10 active; AID 493004;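 active = Signal drops as the depositor expects, and the fitted half-maximal dose is no more than ten times the top valid tested dose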;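 also: more negative values mean stronger growth rescue toward the control strain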
Hits are given with their value; i = inactive; ? = inconclusive; nt = no result shown; + = active, no number. The list is not random: actives were taken first. Their share in the collection is about 6.2%.

SMILES	AHR activator	SUMO Mot1 rescue	NTR1 agonist	Cardio protect	GRIN3A LBD mod	AI-2 QS modul	Yeast Mot1 SUMO
CC1CC(=O)Nc2ccccc2N1C(=O)CSc1nnnn1C(C)C (stereo not given)	i	i	i	i	i	nt	nt
O=C(NCc1nc(-c2ccc(C(F)(F)F)cc2)no1)Nc1ccc(F)cc1F	i	i	i	i	i	i	nt
N=c1n(Cc2ccc(Cl)cc2)c2ccccc2n1CC(O)COc1ccccc1 (stereo not given)	i	i	i	i	i	i	nt
Cc1c(C(=O)NCc2ccco2)oc2ccccc12	i	i	i	i	i	i	nt
Cc1nc(NC(=O)c2ccccc2O)sc1C	i	i	i	i	i	i	nt
CN(C)S(=O)(=O)c1ccc(NC(=O)CCCNC(=O)c2ccc(Cl)cc2)cc1	i	i	i	i	i	i	nt
Cc1ccc(NC(=O)CNC(=O)c2ccco2)cc1	i	i	i	i	i	i	nt
CN(C)c1ccc(N2C(=NC(=O)c3ccccc3)SC3CS(=O)(=O)CC32)cc1 (stereo not given)	i	i	i	i	i	i	nt
CC(=O)N1N=C(N)SC12CCCC2	i	+	i	i	i	i	i
O=C(N/N=C/c1sc2ccccc2c1O)c1cccc2ccccc12	i	i	nt	i	i	?	nt
Cc1cc([N+](=O)[O-])nn1CC(=O)NNC(=S)Nc1ccc([N+](=O)[O-])cc1	i	672	i	i	i	i	i
Cc1nc2nc[nH]n2c(=O)c1NS(=O)(=O)c1ccc([N+](=O)[O-])cc1	i	487	i	i	i	i	i
CC(C)C1OC2(C)OC(=N)C1(C#N)C(C#N)(C#N)C2c1ccccc1 (stereo not given)	i	414	i	i	i	i	i
Cc1cc(CNC(=O)C2CCC(=O)N(Cc3ccccc3F)C2)on1 (stereo not given)	i	654	i	i	i	i	i
CCS(=O)(=O)N1CCC(C(=O)NCCCN2CCN(c3ccccc3F)CC2)CC1	i	481	i	i	i	i	i
COc1ccc(-c2csc(NC(=O)C3CSC4(C)CCC(=O)N34)n2)cc1 (stereo not given)	i	391	i	i	i	nt	i
CC(=O)Nc1ccc(C(=O)COC(=O)C2CC2C)c(F)c1 (stereo not given)	nt	nt	i	i	i	nt	nt
CC1(C)CC(=O)c2cnc(NC(=O)CSc3nc4ccccc4o3)nc2C1	i	851	i	i	i	i	i
O=Cc1ccccc1OCCN1CCCC1=O	i	734	i	i	i	i	i
N#CCCN(CCC#N)c1nncs1	i	i	i	i	i	i	nt
C[C@@H]1CN([C@@H](C)CO)S(=O)(=O)c2ccc(Br)cc2O[C@@H]1CN(C)C(=O)C1CC1	nt	nt	nt	i	nt	nt	nt
CCOC(=O)c1c(NC(=O)C(=O)N/N=C/c2ccc(OCC)cc2)sc2c1CCCCC2	i	i	i	i	i	i	nt
CCOC(=O)c1cccc(NC(=O)C2CCCN(S(=O)(=O)c3c(C)n[nH]c3C)C2)c1 (stereo not given)	i	458	i	i	i	i	i
COc1cc2cc(CCCOC(=O)c3ccc(C#N)cc3)oc(=O)c2cc1OC	i	i	i	i	i	nt	nt
CN(C)C(=O)CCN1CCOCC1	i	560	i	i	i	i	i
SMILES	AHR activator	SUMO Mot1 rescue	NTR1 agonist	Cardio protect	GRIN3A LBD mod	AI-2 QS modul	Yeast Mot1 SUMO
Cc1ccc(C(=O)NCCCN2CCOCC2)cc1	i	410	i	i	i	i	i
COc1ccccc1NC(=O)Nc1ccc(Cl)c(S(=O)(=O)Nc2ccccc2OC)c1	i	390	i	i	11	i	i
O=C(Nc1ccccc1)C(=O)Nc1ccc2c(c1)N(C(=O)C1CC1)CCC2	i	i	i	i	i	i	nt
Cc1cccc(CSc2nnc(-c3ccco3)n2C)c1	i	i	i	i	i	i	nt
COC(=O)Oc1ccc(/C=N/NS(=O)(=O)c2ccccc2)cc1OC	i	626.6	i	i	i	i	i
CC1(C)CNc2cc([N+](=O)[O-])ccc2S1	i	810	i	i	i	i	i
O=C(C1CN(C(=O)c2cc3ccccc3o2)c2ccccc2O1)N1CCCCC1 (stereo not given)	nt	nt	nt	i	nt	nt	nt
